The sample as a whole holds a higher share of hits than the screen did.
Pf Dd2 inh: Plasmodium falciparum Dd2 growth inhibition; AID 1347417; P. falciparum Dd2 growth, SYBR Green, 72 h; actives 4.3% (n = 120,000); Potency, µM (series often up to 28.9 µM), for inactives: at the top dose activity, negative = inhibition, most hits filed as inhibitors; active means well fitted inhibition curve with a large enough effect;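 further: plate controls were DMSO vehicle for no effect and reference drug for full effect; nearly all actives have a fitted effect of over 65% in size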
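Readout: SYBR Green fluorescence, 485 nm excitation, 535 nm emission, after ~16 h lysis at 37C. Before that, Dd2-infected red cells (2.5% hematocrit) grew 72 h with compound, 29 uM top final concentration.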
The depositor's hits bear a star; i = inactive; [ ] = another dose, or the depositor's remark. Potency means the concentration at half of the fitted maximal effect.

SMILES	Pf Dd2 inh
C#C[C@H]1CN2CC[C@H]1C[C@@H]2CNS(=O)(=O)c1ccc(NC(C)=O)cc1	-6.0%[44.1 µM]
Cc1noc(-c2ccccc2OC2CCN(S(C)(=O)=O)C2)n1 (stereo not given)	1.0%
Cc1c(-c2ccccc2F)[nH]c2ccc(CNC(=O)CCN3CCCO3)cc12	i
O=C(NCCc1ccc(Cl)cc1)c1ccc2c(c1)N(Cc1c(F)cccc1Cl)C(=O)CS2	i
CCc1ccc(C(=O)N2CCC(N3C(=O)CCC3C(N)=O)CC2)cc1 (stereo not given)	-5.9%
CC(C)c1ccc(NC(=O)CN2C(=O)NC3(CCOCC3)C2=O)cc1	18.7%
C#C[C@H]1CN2CC[C@H]1C[C@@H]2CNS(=O)(=O)CCC	i
Cc1ccc(S(=O)(=O)NC[C@H]2C[C@@H]3CCN2C[C@@H]3c2cc(-c3ccccc3Br)nc(C)n2)cc1	i
CCn1ncc(N2CCC(NC(=O)c3ccccc3)CC2)cc1=O	7.3%
O=C(c1ccccc1F)N1CCn2c(nnc2[C@@H]2C[C@@H](O)CN2Cc2cccnc2)C1	35.5%
Cc1ccc([C@@H]2CN(C(=O)c3snnc3C)[C@@H]3C4CCN(CC4)[C@@H]32)cc1	14.1µM*
CCCS(=O)(=O)N1CCC(c2noc(-c3ccncc3)n2)C1 (stereo not given)	26.6%[5.79 µM]
O=C(NCc1ccco1)c1ccc2c(c1)N(Cc1ccccc1)C(=O)c1ccccc1S2	i
CCOc1ccc(CN2C(=O)c3ccccc3Sc3ccc(C(=O)NCc4ccc5c(c4)OCO5)cc32)cc1	10µM*
C=C[C@H]1CN2CC[C@H]1C[C@@H]2CNC(=O)c1ccc2c(c1)OCO2	-3.9%[44.1 µM]
Cn1c(CCNC(=O)C23CCCC=C2N(Cc2ccccc2)C(=O)CC3)nc2ccccc21 (stereo not given)	i
NC(=O)c1cccnc1N1CCOC(CC(c2ccccc2)c2ccccc2)C1 (stereo not given)	7.94µM*
N#CCn1nc2n(c1=O)CCN(C(=O)Cc1ccsc1)CC2	-3.3%
Cc1nn(C)c(C)c1C(=O)N1CCCC(c2ccc(C(=O)O)cc2)C1 (stereo not given)	2.5%
CC(=O)N1Cc2ccccc2CC2(CCCCN2CC2CCOCC2)C1 (stereo not given)	-16.5%
COC(=O)c1ccc2nc(C[C@@H]3C[C@@H](C(C)C)[C@H](CNC(=O)CC4(CC(=O)O)CCCC4)C=C3C)[nH]c2c1	i
COCCNC(=O)C[C@@H]1C[C@H]2O[C@H](CNC(=O)NC3CCC3)[C@@H](O)[C@H]2O1	29.3%[44.1 µM]
O=C(Nc1ccc2oc(-c3cccnc3)nc2c1)c1cccc(Br)c1	53.8%
Cc1ccc(-c2ccc3nnc(CNC(=O)c4cc(F)ccc4F)n3n2)cc1	-11.6%
O=C1COc2ccc(-c3ccncc3)nc2CN1Cc1ccc(C(F)(F)F)cc1	-33.0%[44.1 µM]
SMILES	Pf Dd2 inh
O=C(Nc1ccc2ncnc(N3CCCCC3)c2c1)c1ccccc1	i
COc1cccc(S(=O)(=O)NCC2Cn3cccc3C(=O)N2C)c1 (stereo not given)	-4.6%
CCOc1ccc(CCNC(=O)c2ccc(-n3c(C)cc4c3CCC(C)C4)cc2)cc1OCC (stereo not given)	8.91µM*
CCc1[nH]c2c(CNC(=O)C(C)O)cc(C)cc2c1C (stereo not given)	-6.1%
CC1=C(C(=O)Nc2ccc(C)cc2C)C(c2ccc(C(C)C)cc2)n2nc(C(F)(F)F)nc2N1 (stereo not given)	12.6µM*
Cc1ccc(C(=O)NCc2nnc3ccc(-c4ccc(C)c(C)c4)nn23)s1	-10.1%
CCOC(=O)c1c(C)oc2ncnc(Nc3cccc(C(F)(F)F)c3)c12	28.6%
C=C[C@H]1CN2CC[C@H]1C[C@@H]2CNC(=O)c1ccc(-c2ccccc2)cc1	-24.7%[44.1 µM]
COC[C@@H]1CN(Cc2ccc(F)cc2F)C[C@H]1C(=O)NC1CC1	-28.7%
CC(=O)NCCC(=O)N1Cc2ccccc2CC2(CCN(Cc3cccnc3)C2)C1 (stereo not given)	8.8%
Cc1noc(C)c1S(=O)(=O)N1CCC2(CC1)C(=O)N(C)c1ccccc12	3.55µM*
COC[C@@H]1CN(Cc2c(OC)cccc2OC)C[C@H]1c1ccncc1	4.47µM*
CNC(=O)[C@H]1CN(Cc2ccccc2)C[C@H]1C(=O)O	i
c1cc2nnc(C3CCC3)n2nc1NCC1CCCO1 (stereo not given)	-13.2%
O=C(NC1CC1)[C@@H]1CN(Cc2ccc(OC(F)(F)F)cc2)C[C@H]1CO	12.6µM*
COc1cc2c(cc1OCc1ccccc1)N(C(=O)c1c[nH]c3ccccc13)CC21CCN(C)CC1	2.51µM*
O=[S+]1([O-])NCC2(CCN(CC3CC3)C2)Oc2ncccc21 (stereo not given)	4.1%
COc1ccc(Nc2cnc3ccc(-c4ccccc4OC)nn23)cc1OC	-3.7%[44.1 µM]
CC1(COCC2CC2)COc2ccc(C(=O)NCc3cccc(F)c3)cc2N1 (stereo not given)	i
Cc1cnc(C)c(N2CCN(CC3(O)CCNC3)CC2)n1 (stereo not given)	0.7%
COc1cccc(NC(=O)c2sc3nc(C)c(C(=O)Nc4ccc(C)cc4C)c(-c4ccc(C)o4)c3c2N)c1	11.2µM*
Cc1noc([C@@H]2C[C@H](NC(=O)c3ccc(C#N)cc3)CN2C)n1	-2.1%[44.1 µM]
O=C(Nc1ccc2c(N3CCCCC3)ncnc2c1)c1ccc(F)cc1	3.16µM*
COc1ccc(NC(=O)C2CCCCC(=O)N2)cc1F (stereo not given)	-7.9%
O=C(NCc1ccccn1)c1c(OCC2CC2)cc(=O)n2c1CCCCC2	11.8%
SMILES	Pf Dd2 inh
C#C[C@H]1CN2CC[C@H]1C[C@@H]2CNC(=O)Nc1cccc(SC)c1	i
Cc1nc(C2CCCC2)cc([C@H]2CN3CC[C@H]2C[C@@H]3CNC(=O)c2ccco2)n1	i
CSc1cccc(NC(=O)NC[C@H]2C[C@@H]3CCN2C[C@@H]3CN2CCN(c3ncccn3)CC2)c1	i
COc1ccc(Cl)cc1NC(=O)c1c(NCc2cccnc2)sc2c1CCC(C)C2 (stereo not given)	8.91µM*
O=C1COc2ccc(-c3cn[nH]c3)nc2CN1Cc1ccc(C(F)(F)F)cc1	i
C=CCN1CCN(C(=O)CN2CC3CC(C2)[C@H]2CCCC(=O)N2C3)CC1 (stereo not given in full)	8.4%
CC(=O)N1CC2(CCCN2CC2CC2)Cc2ccccc21 (stereo not given)	10µM*
Cc1cn2nc(C(=O)Nc3ccc(C)c(F)c3)cc2c(N(C)Cc2ccccc2)n1	10µM*
CCN(Cc1ccccc1)S(=O)(=O)c1cc(Br)cc2c1N(C(=O)C1CC1)CC2	7.94µM*
CC(C)c1ccc(OCC(=O)Nc2cc(-c3nc4ncccc4o3)ccc2Cl)cc1	-11.4%
CCC(Sc1nc2cc(OC)c(OC)cc2c2nc(-c3ccccc3)nn12)C(=O)Nc1cccc(C)c1 (stereo not given)	-2.5%
COc1ccc(-c2cc(C(=O)NCC(C)C)c3c(C)nn(-c4ccccc4)c3n2)cc1	-12.7%
COCC1(C(=O)N2CCC3(CC2)C(=O)N(C)c2ccccc23)CCC1	-12.8%
CNC(=O)N1C[C@@H](CN(C)C)[C@H](NS(=O)(=O)c2cc(F)ccc2C)C1	-8.5%
COc1cc(Cl)ccc1C(=O)N1CCC(c2n[nH]c(=O)n2Cc2ccc(F)cc2)CC1	-27.6%
Cc1ccc(NC(=O)C2CCCN(c3ncnc4c3nc3n4CCCCC3)C2)cc1F (stereo not given)	22.6%
Cc1c(C(=O)NCc2ccc(F)cc2)sc2nc3n(c(=O)c12)CCC3	3.6%

From PubChem BioAssay
